Screening data: PubChem BioAssay, National Center for Advancing Translational Sciences (NCATS)
Only some compounds are listed: those with a hit (about 7.4% of all), similar ones and a draw of the others.
SMN2 splice up: enhancers of SMN2 splice variant expression. 2.8% of 210,000 active. HEK293 SMN2-luciferase splicing reporter, luminescence, 30-36 h. Potency, µM (titrated, usually from 46.1 µM), hits mostly activators; note: nearly all actives have a fitted effect of over 55% in size
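qHTS luciferase splicing reporter: luminescence rises when SMN2 exon 7 is included in transfected HEK293 cells. Compound exposure lasted 30-36 h at 37C, with 4.5 mM final sodium butyrate as control, followed by a ONE-Glo read.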
ELG1 genotoxic: induces genotoxicity in HEK293T cells with luciferase-tagged ELG1; HEK293T ELG1-luciferase reporter, luminescence, 16 h; Potency, µM (titrated, usually from 46 µM), hits mostly activators; 1.3% of 330,000 active; AID 504466; note: nearly all actives have a fitted effect of over 60% in size
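After overnight (16 hr) compound treatment at 37 °C, ELG1-luciferase HEK293T cells were lysed with ONE-Glo; luminescence quantified 30 min later at room temperature.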
Rab9 prom act: Rab9 promoter activation. Huh7 Rab9 promoter-luciferase reporter, luminescence, 24 h. Potency, µM (highest dose often 9.22 µM), actives largely listed as activators. 2.8% of 320,000 active; note: nearly all actives have a fitted effect of over 60% in size
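Cell-based reporter: Huh7 stable for Rab9 promoter-driven luciferase, plated in reduced-serum medium with 10% FBS at 1500 cells/well, compound-treated 24 h at 37 °C, luminescence read after 10 min reagent.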
FLuc counter: inhibits or activates purified firefly luciferase, miR-21 counter-screen; P08659; purified FLuc, Km substrates, luminescence inhibition; Potency, µM (doses to about 57.5 µM), actives largely listed as inhibitors; 6.9% of 360,000 active; note: nearly all actives have a fitted effect of over 55% in size
Target sequence (P08659 whole entry, looked up): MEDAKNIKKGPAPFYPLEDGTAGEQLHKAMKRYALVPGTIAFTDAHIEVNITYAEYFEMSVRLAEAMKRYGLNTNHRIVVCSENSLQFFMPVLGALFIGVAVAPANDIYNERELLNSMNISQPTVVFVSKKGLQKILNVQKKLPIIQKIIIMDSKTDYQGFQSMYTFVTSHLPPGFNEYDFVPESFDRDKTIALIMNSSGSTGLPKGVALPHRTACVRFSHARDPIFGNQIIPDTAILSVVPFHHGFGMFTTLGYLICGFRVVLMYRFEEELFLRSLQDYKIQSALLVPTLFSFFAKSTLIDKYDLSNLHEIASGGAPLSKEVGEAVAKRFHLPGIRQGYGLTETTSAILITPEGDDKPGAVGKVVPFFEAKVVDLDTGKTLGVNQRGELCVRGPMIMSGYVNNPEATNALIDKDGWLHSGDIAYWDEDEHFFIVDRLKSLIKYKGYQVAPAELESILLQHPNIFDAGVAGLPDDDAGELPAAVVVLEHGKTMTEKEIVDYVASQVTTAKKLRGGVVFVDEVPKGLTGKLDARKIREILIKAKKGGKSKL
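Biochemical qHTS of compounds, final roughly 60 µM downward over six points, against 10 nM purified firefly luciferase using Km concentrations of substrates (10 uM D-luciferin, 10 uM ATP) in Tris acetate pH 7.5 buffer; luminescence output.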
NPC1 promoter act: NPC1 promoter activation | Huh7 NPC1 promoter luciferase reporter, 24 h | Potency, µM (highest dose often 9.22 µM), usual class: activators | 2.4% of 320,000 active; note: nearly all actives have a fitted effect of over 60% in size
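Luminescence from an NPC1 promoter-driven luciferase reporter in stably transfected Huh7 cells was measured after 24 h compound treatment at 37 °C, followed by 10 min ambient incubation with luciferase detection reagent.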
A number is an active result; [ ] = remark or other dose. Calls come from the whole dose curve; as a rule, active = well fitted curve in the direction sought with a large enough effect; inconclusive = small, poorly fitted or top-dose-only effect, or another doubt; inactive = no such curve, though single readings can be large; an effect the other way counts as inactive or inconclusive.

How did CC(=O)c1cccc(OC(=O)c2ccc3c(=O)n4c(nc3c2)CCC4)c1 do in these assays?
ELG1 genotoxic: inactive; Rab9 prom act: inactive; FLuc counter: inactive; NPC1 promoter act: inactive

Results for CC(=O)ONC(=Nc1ccccc1)c1nonc1N ?
ELG1 genotoxic: inactive; Rab9 prom act: inactive; FLuc counter: inactive; NPC1 promoter act: inactive

How did Cc1nc(NC(=O)c2ccc(Cl)cc2)nc2cc3c(cc12)OCO3 do in these assays?
SMN2 splice up: inactive; ELG1 genotoxic: inactive; Rab9 prom act: inactive; FLuc counter: inactive; NPC1 promoter act: inactive

Results for O=C(CSc1nnc(-c2ccccc2)o1)N1CCCc2ccccc21 ?
SMN2 splice up: inactive; FLuc counter: inactive

How did Cc1ccc2oc(-c3ccc(C)c(NC(=O)/C=C/c4ccco4)c3)nc2c1 do in these assays?
SMN2 splice up: inconclusive; FLuc counter: 12µM

What do the screens show for `CC(=O)Nc1ccc(C(=O)N/N=C/c2ccncc2)cc1`?
SMN2 splice up: inactive; ELG1 genotoxic: inactive; Rab9 prom act: inactive; FLuc counter: inactive; NPC1 promoter act: inactive

What do the screens show for `COc1ccc(Cl)cc1CNCCSc1nnnn1-c1ccccc1`?
FLuc counter: inactive

Results for Cc1ccccc1OCCC(=O)Nc1ccc2c(C)cc(=O)oc2c1 ?
ELG1 genotoxic: inactive; Rab9 prom act: inactive; FLuc counter: inactive; NPC1 promoter act: inactive

Results for Cc1ccc(CCNC(=O)C2CCN(S(=O)(=O)c3ccc4c(ccn4C)c3)CC2)cc1 ?
FLuc counter: inactive

What do the screens show for `Cc1c(C)c2ccc(OCC(=O)Nc3cccnc3)cc2oc1=O`?
ELG1 genotoxic: inconclusive; Rab9 prom act: inactive; FLuc counter: inconclusive; NPC1 promoter act: inactive

Results for CCNC(=O)c1ccc2nc(Cc3ccccc3)oc2c1 ?
FLuc counter: inactive

How did Cc1ccc(Oc2nc3c(c(=O)n(Cc4ccccc4)c(=O)n3C)n2C)cc1C do in these assays?
SMN2 splice up: inactive; FLuc counter: inactive

What do the screens show for `O=C(O)c1ccc2c(c1)C(=O)N(CCc1ccccc1)C2=O`?
ELG1 genotoxic: inactive; Rab9 prom act: inactive; FLuc counter: inactive; NPC1 promoter act: inactive

Results for CC1=NN(c2ccccc2)C(=O)/C1=C/c1c(O)n(-c2ccc(F)cc2)[nH]c1=O ?
SMN2 splice up: inactive[1.84 µM]; ELG1 genotoxic: inconclusive; Rab9 prom act: inactive; FLuc counter: 0.6µM; NPC1 promoter act: inactive

How did CCOc1ccc(CCNC(=O)Cc2ccc(NC(=O)N3CCSc4ncccc43)cc2)cc1 do in these assays?
FLuc counter: inactive

How did CC(=O)c1c(C)[nH]c(C(=O)COC(=O)CCSc2ccccc2)c1C do in these assays?
SMN2 splice up: inactive; ELG1 genotoxic: inactive; Rab9 prom act: inactive; FLuc counter: inactive; NPC1 promoter act: inactive

How did O=C(NCc1ccccn1)C(=O)Nc1ccccc1 do in these assays?
SMN2 splice up: 18µM; ELG1 genotoxic: inconclusive; Rab9 prom act: inconclusive; FLuc counter: inconclusive; NPC1 promoter act: inconclusive

What do the screens show for `CCOc1cc(/C=N\NC(=O)c2ccc(C)nc2)cc([N+](=O)[O-])c1O`?
SMN2 splice up: inactive; ELG1 genotoxic: inactive; Rab9 prom act: inactive; FLuc counter: inconclusive; NPC1 promoter act: inactive

Results for Cc1ccc(/C=C2\Oc3cc(OC(=O)N4CCOCC4)ccc3C2=O)cc1 ?
SMN2 splice up: inactive; ELG1 genotoxic: inactive; Rab9 prom act: inactive; FLuc counter: 2.1µM; NPC1 promoter act: inactive

How did O=C(NCCCN1CCCC1=O)c1cccc(NS(=O)(=O)c2ccc(Br)cc2)c1 do in these assays?
ELG1 genotoxic: inactive; Rab9 prom act: inactive; FLuc counter: inactive; NPC1 promoter act: inactive

What do the screens show for `CCOC(=O)c1ccc(NC(=O)c2ccc3c(c2)C(=O)N(CC2CCCO2)C3=O)cc1` (stereo unspecified)?
ELG1 genotoxic: inactive; Rab9 prom act: inactive; FLuc counter: inactive; NPC1 promoter act: inactive

What do the screens show for `CCOC(=O)CSc1nc2ccc(C)cc2cc1C#N`?
SMN2 splice up: 16µM; ELG1 genotoxic: 2.3µM; Rab9 prom act: 1.4µM; FLuc counter: 12µM; NPC1 promoter act: 2.8µM

What do the screens show for `COc1ccc(-c2cc(C(=O)NCCc3ccc(OC)c(OC)c3)c3ccccc3n2)cc1`?
SMN2 splice up: inactive; FLuc counter: 6.75µM

Results for COc1ccc(NC(=S)Nc2cc(-c3ccccc3)[nH]n2)cc1Cl ?
SMN2 splice up: inactive; ELG1 genotoxic: inactive; Rab9 prom act: inactive; FLuc counter: inconclusive; NPC1 promoter act: inactive

Results for CC1=CN2C(=N)/C(=C/c3ccc(Sc4ccc(C)cc4)o3)C(=O)N=C2S1 ?
SMN2 splice up: inactive; ELG1 genotoxic: inactive; Rab9 prom act: inactive; FLuc counter: 19µM; NPC1 promoter act: inactive

How did O=C(O)CCc1ccc(-c2ccc(Br)cc2)o1 do in these assays?
SMN2 splice up: inactive; ELG1 genotoxic: inactive; Rab9 prom act: inactive; FLuc counter: 15µM; NPC1 promoter act: inactive

What do the screens show for `CC#CCN1c2ccccc2[C@]23C[C@@H](C(=O)OC)N(S(=O)(=O)c4ccc(Br)cc4)C2=NC(C(=O)OC)=C(C(=O)OC)[C@H]13`?
SMN2 splice up: inactive[9.22 µM]

What do the screens show for `Cc1ccc(N/N=C/c2c(O)cc(C)oc2=O)cc1`?
SMN2 splice up: inactive; ELG1 genotoxic: inactive; Rab9 prom act: inactive; FLuc counter: 13µM; NPC1 promoter act: inactive

Results for Cc1cc(C(=O)CSc2nncs2)c(C)n1Cc1ccco1 ?
SMN2 splice up: inactive; ELG1 genotoxic: inconclusive; Rab9 prom act: 0.708µM; FLuc counter: 4.78µM; NPC1 promoter act: 0.631µM

What do the screens show for `O=C(COC(=O)c1ccccc1Br)NCC1CCCO1` (stereo unspecified)?
ELG1 genotoxic: inactive

How did CC(=O)OC(C)C do in these assays?
SMN2 splice up: inactive

What do the screens show for `Cc1ccc(C(=O)Nc2ncc3c(Cl)cccc3n2)cc1`?
SMN2 splice up: 0.032µM; ELG1 genotoxic: inconclusive; Rab9 prom act: 0.16µM; FLuc counter: 0.27µM; NPC1 promoter act: inconclusive

Results for COc1ccc(-c2cc(-c3nnc(-c4ccncc4)o3)c3ccccc3n2)cc1 ?
SMN2 splice up: inactive[1.84 µM]; ELG1 genotoxic: inactive; Rab9 prom act: inactive; FLuc counter: 2.7µM; NPC1 promoter act: inactive

What do the screens show for `Cc1ccccc1CSc1ccc(-c2ccc3c(c2)OCO3)nn1`?
ELG1 genotoxic: inconclusive; Rab9 prom act: inconclusive; FLuc counter: 7.57µM; NPC1 promoter act: inactive

What do the screens show for `O=C(Nc1cccc2ccccc12)c1ccccc1`?
SMN2 splice up: inactive[9.22 µM]; ELG1 genotoxic: inconclusive; Rab9 prom act: 3.5µM; FLuc counter: 13µM; NPC1 promoter act: inconclusive

How did COc1ccc(C(=O)Nc2nc3ccccc3s2)c(OC)c1 do in these assays?
ELG1 genotoxic: inactive; Rab9 prom act: inactive; FLuc counter: 0.015µM; NPC1 promoter act: inconclusive
